Rows were chosen to be rich in hits. Some 1.5% of all compounds tested hit in one or more screens of this group.
WRN helicase inh: blocks human WRN helicase; Q14191; WRN helicase unwinding, fluorescent forked duplex, kinetic; Potency, µM (doses to about 114 µM), inactives show at the highest dose activity change, negative = inhibition, most hits filed as inhibitors; actives 0.46% (n = 360,000); AID 651768; also: potency is read from the fitted curve at half-maximal effect; nearly all actives have a fitted effect of over 55% in size
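Fluorescence dequenching readout, ex 525 nm/em 598 nm, kinetic mode: forked duplex DNA (100 nM final) with adjacent fluorophore and quencher unwound by WRN (20 nM final) with 2 mM ATP. Compound preincubation 15 min, room temperature.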
TDP1 block: TDP1 (human) enzyme inhibition. Q9NUW8. recombinant TDP1, AlphaScreen DNA substrate cleavage. Potency, µM (top dose mostly 130 µM), for inactives: at the top dose activity change, negative = inhibition, most hits filed as inhibitors. actives 0.28% (n = 350,000); also: potency is read from the fitted curve at half-maximal effect; nearly all actives have a fitted effect of over 40% in size
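Here, a 5' biotin and 3' phosphotyrosine-FITC DNA oligonucleotide reports Tdp1 activity: intact substrate bridges AlphaScreen beads, while cleavage leaves a 3' phosphate and drops signal. All incubations at room temperature.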
Tb PFK inh: inhibitors of T. brucei phosphofructokinase. O15648. T. brucei PFK, ADP-Glo luminescence. Potency, µM (top dose mostly 57.5 µM), for inactives: top-dose activity, negative = inhibition, actives largely listed as inhibitors. actives 0.17% (n = 330,000);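 also: potency is read from the fitted curve at half-maximal effect; 0% = uninhibited 1x PFK enzyme wells and -100% = no-enzyme wells; nearly all actives have a fitted effect of over 60% in size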
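Compounds were pin-transferred as a titration series up to 57 uM into substrate buffer (0.5 mM F6P, 0.1 mM ATP, pH 8.0), then 1.25 nM PFK was added and reactions ran 45 min before ADP-Glo detection.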
FEN1 inh: inhibitors of human flap endonuclease 1; P39748; Recombinant FEN1 flap cleavage, fluorescence, 15 min; Potency, µM (doses to about 114 µM), for inactives: at the highest dose activity change, negative = inhibition, most hits filed as inhibitors; actives 0.35% (n = 390,000); also: potency is read from the fitted curve at half-maximal effect; nearly all actives have a fitted effect of over 65% in size
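Steps: FEN1 (10 nM) dispensed; compound added by pin tool; 15 min at room temperature; substrate added to 50 nM final; reads at 0 min and 15 min; data normalized and fitted (four-parameter Hill).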
PGK inhibitor: blocks T. brucei phosphoglycerate kinase; P07378; PGK/GAPDH coupled, Kinase-Glo luminescence, 60 min; Potency, µM (highest dose often 57.5 µM), for the others: at the top dose activity change, negative = inhibition, actives largely listed as inhibitors; actives 0.043% (n = 380,000); also: potency is read from the fitted curve at half-maximal effect; nearly all actives have a fitted effect of over 60% in size
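Luminescent ATP detection (Kinase-Glo Plus) follows a 60-minute room-temperature incubation, with wells lacking PGK as controls. Buffer: 100 mM TEA (pH 7.6), 5 mM MgCl2, 0.01% Tween-20. Coupling enzyme GAPDH (100 nM final) supplies unstable 1,3-BPG in-well.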
PI5P4K alpha inh: inhibitors of human PI5P4K alpha; P48426; PI5P4Kalpha enzyme, ADP-Glo luminescence, 60 min; hits give low values; max response, %; actives 1.2% (n = 330,000); AID 652105; active = max response of -50% or lower; inconclusive = between -30% and -50%; inactive = -30% or higher; also: value at the top dose of about 77 µM
Target sequence (P48426 whole entry, looked up): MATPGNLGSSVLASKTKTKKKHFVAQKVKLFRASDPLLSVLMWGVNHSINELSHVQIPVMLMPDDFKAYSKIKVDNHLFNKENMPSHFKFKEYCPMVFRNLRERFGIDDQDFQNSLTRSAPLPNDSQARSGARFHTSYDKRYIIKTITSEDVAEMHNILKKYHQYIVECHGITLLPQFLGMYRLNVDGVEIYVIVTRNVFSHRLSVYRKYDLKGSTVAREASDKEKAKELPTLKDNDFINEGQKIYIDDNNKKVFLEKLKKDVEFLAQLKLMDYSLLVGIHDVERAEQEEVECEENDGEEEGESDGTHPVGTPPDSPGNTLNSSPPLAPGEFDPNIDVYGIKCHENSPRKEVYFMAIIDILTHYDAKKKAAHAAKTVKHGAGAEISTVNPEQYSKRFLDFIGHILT
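ADP-Glo luminescence end-point read after a 60 min room-temperature kinase reaction of PI5P4Kalpha plus substrate, initiated with ATP at 5 microM final. Buffer: 0.038 M HEPES pH 7.4, EGTA, 0.1% CHAPS, 5% DMSO.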
ADP-Glo counter: counter-screen for PI5P4K inhibitors: ADP-Glo detection interference, no enzyme. shares compounds with PI5P4K alpha inh. ADP-Glo detection counter-screen, luciferase luminescence, no enzyme. Potency, µM (highest dose often 76.9 µM), for inactives: top-dose activity change, negative = inhibition, hits mostly inhibitors. 1,100 tested, under 10 active. AID 743285
Starred values were filed as active, the others as inactive; i = inactive; ? = inconclusive; · = no result shown; [ ] = dose if it differs, or a comment. Unless noted, calls follow the shape of the dose curve; as a rule, active = well fitted curve in the direction sought with a large enough effect; inconclusive = small, poorly fitted or top-dose-only effect, or another doubt; inactive = no such curve, though single readings can be large; an effect the other way counts as inactive or inconclusive. Unless noted, % is scaled to controls: 0 for no effect and ±100 for the full control effect.

SMILES	WRN helicase inh	TDP1 block	Tb PFK inh	FEN1 inh	PGK inhibitor	PI5P4K alpha inh	ADP-Glo counter
CC(C)CN(C(=O)COC(=O)COc1ccc2ccccc2c1)c1c(N)n(Cc2ccccc2)c(=O)[nH]c1=O	-0.5%	-1.0%	6.8%	9.5%	6.9%	1.7	·
Cc1ccc2nccnc2c1	·	·	·	-6.1%	·	·	·
NC(=O)CN1CCN(CCN2C(=O)c3cccc4cccc(c34)C2=O)CC1	8.0%	-0.8%	2.2%	-15.6%	-5.4%	-0.7	·
O=C(CCn1nnc2ccccc21)Nc1nnc(Cc2ccccc2)s1	-17.7%	3.2%	-7.4%	6.8%	-7.9%	-52.6*	0.6%
COc1ccc(S(=O)(=O)N2CCN(C(=O)C3COc4ccccc4O3)CC2)cc1 (centres undefined)	50.1µM*	3.55µM*	26.9µM*	50.1µM*	?	-73.8*	3.9%
N#Cc1c(-c2ccco2)cc(-c2cccnc2)nc1N	-13.3%[57.1 µM]	·	-5.3%	-28.4%	0.4%	·	·
CCCN(C(=O)c1cc(-c2ccco2)nc2ccccc12)c1c(N)n(Cc2ccccc2)c(=O)[nH]c1=O	?	·	-1.9%	-16.7%	-16.2%	-59.0*	-3.8%
COc1ccc(Nc2ccccc2C(=O)O)cc1	-9.5%	0.0%	-7.3%	4.8%	0.7%	-63.5*	6.4%
CCn1c(CC(=O)Nc2ccccc2F)nnc1SCC(=O)NC1CCCCC1	-4.1%[11.6 µM]	2.7%[0.0935 µM]	0.8%	-8.2%	2.9%	-29.1	-5.9%
Cc1cc(C(=O)Nc2cccc3c2O[C@@H](CN(C)S(C)(=O)=O)[C@H](C)CN([C@@H](C)CO)C3=O)n(C)n1	3.7%	0.5%	-0.6%	24.8%	-4.0%	-0.4	1.5%
COc1ccc(C2=NCCn3nc4cc(OC)ccc4c32)cc1	-3.2%	2.7%	-0.8%	-3.0%	-0.3%	-82.4*	3.9%
Oc1ccc2ccccc2c1N=Nc1ccc(F)cc1	-14.0%	8.9%	2.7%	-0.9%	-1.9%	0.2	·
O=c1[nH]c2cc3c(cc2cc1CN(Cc1ccccc1)Cc1nnnn1Cc1ccco1)OCCO3	?	6.2%	-29.3%	-18.6%	2.0%	-53.7*	9.7%
COc1ccc(C2Nc3ccccc3C(=O)N2Cc2ccc(C(C)(C)C)cc2)cc1COc1ccc(NC(C)=O)cc1 (centres undefined)	·	1.0%	·	·	·	·	·
COc1ccc(N2CSC3=C(C#N)C(c4cccc(OC)c4OC)CC(=O)N3C2)cc1 (centres undefined)	6.1%	6.5%	-8.8%	-19.7%	1.1%	-50.6*	-14.1%
COC(=O)C1=C(C)N(Cc2ccccc2)[C@]23O[C@](C(=O)OC)(C(=O)N2C1c1ccccc1)C(C(=O)OC)C3C(=O)OC (some centres undefined)	·	-3.7%[21 µM]	·	·	·	·	·
O=C(Nc1ccc(-c2ccccc2)cc1)c1ccccc1	-1.8%	·	0.6%	-20.0%	-2.1%	-3.2	·
CCC1c2ccccc2C(=O)C1C(N)=O (centres undefined)	9.2%	·	·	0.7%	i	-1.4	·
CCCCn1c(N)c(N(CCOC)C(=O)c2cc(-c3ccco3)nc3ccccc23)c(=O)[nH]c1=O	?	·	?	-18.9%	-5.9%	-71.2*	-1.9%
O=C(O)c1ccc(-c2nnn(Cc3cccc(C(F)(F)F)c3)n2)cc1	-4.8%	·	-28.9%	22.0%	-5.0%	-52.1*	-3.0%
O=C(C[n+]1cccc2cc(Cl)ccc21)c1ccc2ccccc2c1	·	·	·	-3.6%	·	·	·
c1c[nH]cn1	·	12.1%	·	·	·	·	·

Source: PubChem BioAssay (National Center for Advancing Translational Sciences (NCATS))
